Experimental data as given in PubChem BioAssay AID1159580 (chemical genetic matrix, 2015).
Screen size: about 5,500 compounds; about 2,000 (36%) were called active. About 18% were inconclusive and are not listed. Cut-off read from the data, not from the text of the source: active = normalized growth mostly below about 0.91 (no sharp cut-off); inconclusive = no clear call, values can overlap the other calls; inactive = mostly above about 0.92. This is one part of the list.

Test: chemical genetic growth profiling, strain panel (AID 1159580);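 note: tested at 20 µM; growth read once vehicle control cultures reached saturation at 30 °C; 1 = growth at the plate median or of vehicle wells; lower values mean less growth of the strain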
Conditions: growth OD

Measured: normalized growth

CC(=O)C1CCC2C3CCC4C[C@H](O)CCC4(C)C3C[C@H](O)C12C (some centres not stated)
inactive: S. cerevisiae deletion strains, locus YJL187C, strain SWE1, stronger effect = lower value 0.965 | S. cerevisiae deletion strains, locus YJR066W, strain TOR1, stronger effect = lower value 0.923 | S. cerevisiae deletion strains, locus YKL009W, strain mrt4, stronger effect = lower value 1.02 | S. cerevisiae deletion strains, locus YKL068W, stronger effect = lower value 0.992 | S. cerevisiae deletion strains, locus YKL085W, strain MDH1 (second series), stronger effect = lower value 0.987 | S. cerevisiae deletion strains, locus YKL085W, strain MDH1, stronger effect = lower value 0.987 | S. cerevisiae deletion strains, locus YKL160W, strain elf1, stronger effect = lower value 0.964 | S. cerevisiae deletion strains, locus YKR001C, strain vps1, stronger effect = lower value 1.04 | S. cerevisiae deletion strains, locus YKR026C, strain gcn3, stronger effect = lower value 0.962 | S. cerevisiae deletion strains, locus YKR091W, strain srl3, stronger effect = lower value 0.972 | S. cerevisiae deletion strains, locus YLL001W, strain dnm1, stronger effect = lower value 0.98 | S. cerevisiae deletion strains, locus YLL026W, stronger effect = lower value 0.968 | S. cerevisiae deletion strains, locus YLL041C, strain sdh2, stronger effect = lower value 0.963 | S. cerevisiae deletion strains, locus YLR027C, strain aat2, stronger effect = lower value 0.985 | S. cerevisiae deletion strains, locus YLR039C, strain RIC1, stronger effect = lower value 1.21 | S. cerevisiae deletion strains, locus YLR058C, strain SHM2, stronger effect = lower value 1.05 | S. cerevisiae deletion strains, locus YLR102C, strain apc9, stronger effect = lower value 1.01 | S. cerevisiae deletion strains, locus YLR113W, strain HOG1, stronger effect = lower value 1.12 | S. cerevisiae deletion strains, locus YLR221C, strain rsa3, stronger effect = lower value 0.984 | S. cerevisiae deletion strains, locus YLR258W, strain gsy2, stronger effect = lower value 0.962 | S. cerevisiae deletion strains, locus YLR262C, strain YPT6 (second series), stronger effect = lower value 0.991 | S. cerevisiae deletion strains, locus YLR262C, strain YPT6, stronger effect = lower value 1.19 | S. cerevisiae deletion strains, locus YLR268W, strain sec22, stronger effect = lower value 1.02 | S. cerevisiae deletion strains, locus YLR320W, strain mms22, stronger effect = lower value 0.99 | S. cerevisiae deletion strains, locus YLR330W, strain CHS5, stronger effect = lower value 1.03 | S. cerevisiae deletion strains, locus YLR342W, strain FKS1, stronger effect = lower value 0.977 | S. cerevisiae deletion strains, locus YLR357W, strain rsc2, stronger effect = lower value 0.98 | S. cerevisiae deletion strains, locus YLR370C, strain arc18, stronger effect = lower value 0.98 | S. cerevisiae deletion strains, locus YLR371W, strain rom2, stronger effect = lower value 1.02 | S. cerevisiae deletion strains, locus YLR384C, strain iki3, stronger effect = lower value 0.97 | S. cerevisiae deletion strains, locus YLR418C, strain cdc73, stronger effect = lower value 1.07 | S. cerevisiae deletion strains, locus YML016C, strain PPZ1, stronger effect = lower value 1.03 | S. cerevisiae deletion strains, locus YML032C, strain rad52, stronger effect = lower value 1.01 | S. cerevisiae deletion strains, locus YML120C, strain ndi1, stronger effect = lower value 1 | S. cerevisiae deletion strains, locus YML124C, strain tub3, stronger effect = lower value 0.998 | S. cerevisiae deletion strains, locus YMR058W, strain fet3, stronger effect = lower value 0.968 | S. cerevisiae deletion strains, locus YMR078C, strain ctf18, stronger effect = lower value 0.989 | S. cerevisiae deletion strains, locus YMR125W, strain sto1, stronger effect = lower value 0.943 | S. cerevisiae deletion strains, locus YMR129W, stronger effect = lower value 0.973 | S. cerevisiae deletion strains, locus YMR205C, strain PFK2, stronger effect = lower value 0.987 | S. cerevisiae deletion strains, locus YMR223W, strain ubp8, stronger effect = lower value 1.03 | S. cerevisiae deletion strains, locus YMR231W, strain pep5, stronger effect = lower value 0.978 | S. cerevisiae deletion strains, locus YMR307W, strain GAS1, stronger effect = lower value 1.34 | S. cerevisiae deletion strains, locus YNL067W, strain RPL9B, stronger effect = lower value 1.02 | S. cerevisiae deletion strains, locus YNL071W, strain lat1, stronger effect = lower value 0.975 | S. cerevisiae deletion strains, locus YNL183C, strain NPR1, stronger effect = lower value 0.956 | S. cerevisiae deletion strains, locus YNL209W, strain ssb2, stronger effect = lower value 0.967 | S. cerevisiae deletion strains, locus YNL233W, strain BNI4, stronger effect = lower value 1.07 | S. cerevisiae deletion strains, locus YNL248C, strain rpa49, stronger effect = lower value 0.975 | S. cerevisiae deletion strains, locus YNL250W, strain rad50, stronger effect = lower value 0.999 | S. cerevisiae deletion strains, locus YNL271C, strain bni1, stronger effect = lower value 1.01 | S. cerevisiae deletion strains, locus YNL298W, strain CLA4, stronger effect = lower value 1.01 | S. cerevisiae deletion strains, locus YNL307C, strain MCK1, stronger effect = lower value 0.994 | S. cerevisiae deletion strains, locus YNL322C, strain KRE1 (second series), stronger effect = lower value 0.979 | S. cerevisiae deletion strains, locus YNL322C, strain KRE1, stronger effect = lower value 1.02 | S. cerevisiae deletion strains, locus YNR049C, strain mso1, stronger effect = lower value 0.961 | S. cerevisiae deletion strains, locus YNR052C, strain pop2, stronger effect = lower value 1 | S. cerevisiae deletion strains, locus YOL006C, strain TOP1, stronger effect = lower value 1.37 | S. cerevisiae deletion strains, locus YOL012C, strain htz1 1.2 | S. cerevisiae deletion strains, locus YOL147C, strain pex11, stronger effect = lower value 0.995 | S. cerevisiae deletion strains, locus YOR001W, strain rrp6, stronger effect = lower value 0.961 | S. cerevisiae deletion strains, locus YOR061W, strain CKA2, stronger effect = lower value 1.03 | S. cerevisiae deletion strains, locus YOR069W, strain VPS5, stronger effect = lower value 1.02 | S. cerevisiae deletion strains, locus YOR070C, strain gyp1, stronger effect = lower value 0.982 | S. cerevisiae deletion strains, locus YOR080W, strain dia2, stronger effect = lower value 0.98 | S. cerevisiae deletion strains, locus YOR083W, strain WHI5, stronger effect = lower value 0.958 | S. cerevisiae deletion strains, locus YOR106W, strain vam3, stronger effect = lower value 0.913 | S. cerevisiae deletion strains, locus YOR136W, strain idh2, stronger effect = lower value 1 | S. cerevisiae deletion strains, locus YOR144C, strain elg1, stronger effect = lower value 0.996 | S. cerevisiae deletion strains, locus YOR184W, strain ser1, stronger effect = lower value 1.02 | S. cerevisiae deletion strains, locus YOR231W, strain MKK1, stronger effect = lower value 1.03 | S. cerevisiae deletion strains, locus YOR265W, strain rbl2, stronger effect = lower value 0.993 | S. cerevisiae deletion strains, locus YOR270C, strain vph1, stronger effect = lower value 0.964 | S. cerevisiae deletion strains, locus YOR290C, strain snf2, stronger effect = lower value 0.934 | S. cerevisiae deletion strains, locus YOR316C, strain cot1, stronger effect = lower value 1 | S. cerevisiae deletion strains, locus YPL051W, strain arl3, stronger effect = lower value 1 | S. cerevisiae deletion strains, locus YPL078C, strain atp4, stronger effect = lower value 0.945 | S. cerevisiae deletion strains, locus YPL106C, strain sse1, stronger effect = lower value 0.964 | S. cerevisiae deletion strains, locus YPL240C, strain hsp82, stronger effect = lower value 0.987 | S. cerevisiae deletion strains, locus YPL241C, strain CIN2, stronger effect = lower value 1.02 | S. cerevisiae deletion strains, locus YPL256C, strain CLN2, stronger effect = lower value 0.994 | S. cerevisiae deletion strains, locus YPR119W, strain clb2, stronger effect = lower value 0.988 | S. cerevisiae deletion strains, locus YPR141C, strain kar3, stronger effect = lower value 0.996 | S. cerevisiae deletion strains, locus YPR163C, strain tif3, stronger effect = lower value 1 | S. cerevisiae deletion strains, locus YPR167C, strain met16, stronger effect = lower value 1.01 | S. cerevisiae deletion strains, strain wtn01, stronger effect = lower value 1.01 | S. cerevisiae strains, strain wild type, stronger effect = lower value 1.07
